Most compounds without a hit are left out; they make up all but 18% or so of the library.
DT40 TDP1 CPT – qHTS for Inhibitors of human tyrosyl-DNA phosphodiesterase 1 (TDP1): qHTS in cells in presence of CPT; chicken DT40 Tdp1-/-;hTDP1 cells + 20 nM CPT, ATP luminescence, 48 h; Potency, µM (series often up to 46.2 µM), for the others: at the highest dose activity change, negative = growth inhibition, most hits filed as inhibitors; 12% of 420,000 active; AID 686979, 2013; further: potency means the concentration at half of the fitted maximal effect; nearly all actives have a fitted effect of over 55% in size
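Chicken DT40 Tdp1-/- cells stably complemented with human TDP1 were seeded at 400 cells/well in medium containing 20 nM camptothecin, exposed to pin-transferred compounds, and grown at 37 °C for at least 48 hr. Viability was read as ATP luminescence.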
Six1-Eya2 blk – qHTS Assay for Inhibitors of the Six1/Eya2 Interaction | 0.56% of 360,000 active | Homeobox protein SIX1 (Homo sapiens) + Protein phosphatase EYA2 (Homo sapiens), … | AlphaScreen GST-Six1/His-Eya2 binding, biochemical; hits give low values | AID 651725, 2012 | activity change, % (test concentration not listed); in the data active means activity change below about -65%; inconclusive means mostly about -30% to -63%
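AlphaScreen with GST-Six1 and His-Eya2 (5X mix: 250 nM and 500 nM), glutathione donor and nickel acceptor beads; buffer 50 mM Tris pH 8.0, 300 mM NaCl, 1 mM TCEP; 1 h at 37 C in the dark.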
TDP1 block – qHTS Assay for Inhibitors of Tyrosyl-DNA Phosphodiesterase (TDP1). Tyrosyl-DNA phosphodiesterase 1 (Homo sapiens), Q9NUW8. recombinant TDP1, AlphaScreen DNA substrate cleavage. Potency, µM (series often up to 130 µM), without a hit: at the top dose activity change, negative = inhibition, actives largely listed as inhibitors. 0.28% of 350,000 active; further: potency means the concentration at half of the fitted maximal effect; nearly all actives have a fitted effect of over 40% in size
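Signal: AlphaScreen proximity between streptavidin donor and anti-FITC acceptor beads on intact substrate. Reaction: Tdp1 1 nM, substrate 15 nM final, 5 min RT after 15 min compound preincubation.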
TDP1 cell noCPT – qHTS for Inhibitors of human tyrosyl-DNA phosphodiesterase 1 (TDP1): qHTS in cells in absence of CPT; DT40 Tdp1-/- hTDP1 cells, no CPT, ATP luminescence, 48 h; 15% of 420,000 active; Potency, µM (titrated, usually from 46.2 µM), inactives show at the top dose activity change, negative = growth inhibition, actives largely listed as inhibitors; AID 686978, 2013; further: potency means the concentration at half of the fitted maximal effect; nearly all actives have a fitted effect of over 55% in size
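DT40 Tdp1-/-;hTDP1 cells, no CPT (DMSO vehicle only), 400 cells/well; compounds pin-transferred; ≥48 hr, 37 °C; CellTiter-Glo 30 min RT dark, luminescence read.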
IL-1B inflam inh – qHTS for Inhibitors of Inflammasome Signaling: IL-1-beta AlphaLISA Primary Screen; THP-1 LPS/ATP IL-1B secretion, AlphaLISA, 16 h; hits give low values; activity change, % at 57.5 µM; 4.7% of 360,000 active; AID 743279, 2014; in the data active means activity change below about -50%; inconclusive means mostly about -30% to -49%
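Secreted IL-1B measured by AlphaLISA bead assay after 16 h compound exposure of THP-1 cells; compounds (final up to 57.5 uM) added 1 h before LPS (250 ng/mL) and ATP (1.25 mM) stimulation; lower signal means less secretion.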
CtBP-E1A inh – qHTS Assay for Inhibitors of the CtBP/E1A Interaction. 0.49% of 340,000 active. AlphaScreen GST-E1A/His-CtBP binding, 1536-well; hits give low values. CtBP / adenovirus E1A interaction (AlphaScreen). activity change, % (concentration not given with the values); in the data active means activity change below about -65%; inconclusive means mostly about -30% to -63%
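GST-E1A and His-tagged CtBP (125 nM each as 5X stock) were preincubated with pin-transferred compound for 2 h at 37 °C in the dark, then glutathione donor and nickel acceptor beads were added for 1 h before AlphaScreen reading.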
* = called active by the depositor; u = inconclusive; x = not tested or not shown; [ ] = another dose, or the depositor's remark. Unless noted, the call rests on the fitted dose curve; in most records, active means well fitted curve in the direction sought with a large enough effect; inconclusive means small, poorly fitted or top-dose-only effect, or another doubt; inactive means no such curve, though single readings can be large; an effect the other way counts as inactive or inconclusive. On the % scale 0 is the no-effect control and ±100 the full control effect.

SMILES | DT40 TDP1 CPT | Six1-Eya2 blk | TDP1 block | TDP1 cell noCPT | IL-1B inflam inh | CtBP-E1A inh
Cc1ccc(CCNC(=O)CNS(=O)(=O)c2ccc3nc(C)sc3c2)cc1 | 4.6% | 3.1 | 0.6% | 11.1% | -3.3 | 0.6
Clc1ccc2nc(-c3ccccn3)c(Nc3ccc4c(c3)OCO4)n2c1 | u | -19.8 | 13.2% | 20.6µM* | 6.3 | 5.0
Cc1ccc(CN2CCN(Cc3c(C)nn(-c4ccc(F)cc4)c3C)CC2CCO)o1 (configuration not stated) | -20.6% | -4.1 | 5.1% | -6.7% | 17.5 | 3.5
CN(CC(=O)Nc1cccc(S(=O)(=O)N2CCCC2)c1)CC(=O)Nc1ccc(F)c(F)c1F | u | 5.0 | x | u | 13.6 | -4.9
Cc1cnc(C)c(-c2cc(F)cc3c2OC(CNC(=O)CN2CCCC2)C3)n1 (configuration not stated) | 9.4% | x | x | -17.3% | x | x
COCCn1c(C)cc(C2=NNC(=NC3CC3)SC2)c1C | u | -9.2 | 4.9% | u | -2.5 | 1.4
COc1ccccc1CCn1c(=O)c(-c2ccc(F)c(F)c2)nc2cncnc21 | -3.5% | x | x | -7.9% | x | x
Cn1cnnc1Sc1c([N+](=O)[O-])ncn1C | x | x | 8.2% | x | x | x
COC(=O)[C@]12CCCCC=C1N(Cc1ccccc1)C(=O)[C@H](CC(=O)NCc1ccc(OC)c(OC)c1)C2 | 23.1µM* | 6.0 | x | 23.1µM* | -20.3 | 0.9
O=C(Cn1nnc2ccccc2c1=O)Nc1cccc(S(=O)(=O)N2CCOCC2)c1 | -21.5% | -2.0 | 7.7% | -3.8% | 1.4 | x
O=C(CNc1ccc(F)cc1Cl)Nc1cccc(S(=O)(=O)N2CCCCC2)c1 | u | -10.5 | -0.3% | u | u | 0.2
O=C1N=C(N2CCCC2C(=O)O)S/C1=C\c1ccco1 (configuration not stated) | 8.2µM* | -16.2 | x | 18.4µM* | -1.3 | x
Cc1ccc2c(CC(=O)Nc3ccccc3C(F)(F)F)coc2c1C | -5.7% | x | 7.4% | -5.5% | x | x
C=CCN=C1N[C@@H](c2ccccc2)C(C(=O)OC)=C(C)N1CCOC | -27.5% | 4.5 | x | -23.3% | -7.5 | 3.1
Cc1cc(-c2ccccc2)n2ncc(C#N)c2n1 | -1.4% | 8.2 | -1.0% | 0.1% | 5.0 | -17.1
COc1cc(/C=C/C(=O)OCC(=O)NC(=O)NC(C)C)cc(S(=O)(=O)N2CCc3ccccc32)c1OC | u | -6.2 | 2.5% | 20.6µM* | u | 0.0
Cc1cccc(N2CCN(Cc3cn(C)nc3-c3ccccc3F)CC2)n1 | 1.84µM* | -9.4 | 3.0% | 2.59µM* | 0.0 | -2.5
C=CCC[C@H](Cc1ccc(F)cc1)C(=O)OC[C@H](C)NC(=O)[C@H](CC=C)CC(=O)NCCO | u | 0.1 | -1.4% | u | -10.5 | 6.1
CCOC(=O)CN(C(=O)CNC(=O)c1cccs1)C(C(=O)NC1CCCCC1)c1cccs1 (configuration not stated) | -13.9% | -0.7 | -3.6%[56.1 µM] | -25.7% | -2.9 | -2.5
Cc1cc(-c2cccc([N+](=O)[O-])c2)nc2ccccc12 | 15.2% | -5.1 | 6.9% | -11.3% | 9.9 | 2.4
C#CCOCCOCCOCCNc1nc(N2CCN(C(=O)CCCCCCCCCCNC(=O)[C@H](CCCCN)n3cc(C[C@@H](C)CC)nn3)CC2)nc(N2CCN(C(=O)CCCCCCCCCCNC(=O)[C@@H]([C@H](C)O)n3cc(C)nn3)CC2)n1 | 4.61µM* | -15.5 | 9.8% | 5.17µM* | u | -9.6
CSc1ccc(CSCC(=O)N2CCN(S(=O)(=O)c3ccc(C)cc3C)CC2)cc1 | 25.9µM* | -11.1 | -0.1% | u | -29.1 | -6.3
CC1CCN(Cc2ccc(NC(=O)C3CCN(c4nnc(-n5cccc5)s4)CC3)cc2)CC1 | 18.4µM* | -7.4 | 7.6% | u | -5.6 | -1.8
Nc1cc(C(=O)O)c(N)c2c1C(=O)c1ccccc1C2=O | 16.4µM* | -80.3* | 2.5% | u | 0.0 | -91.7*

Screening data (PubChem)
